# In the library only some 2.4% were active in any assay of this set; here they are far more common.
# CHT allo act: CHT positive allosteric modulators, primary screen, cell-based, membrane potential dye, choline EC20; CHT-expressing cells; hits give high values; LV-AA mutant CHT in HEK293 cells; B-score at 10 µM; hit rate 0.49% among 310,000; AID 488977, 2010;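 active = initial fluorescence not abnormally high and integrated response B-score, plate-corrected, over 3 SD above library mean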
# ANO1 activ: TMEM16A chloride channel activators or potentiators, primary screen, cell-based, HTS | hit rate 0.3% among 340,000 | Anoctamin-1 (Mus musculus), Q8BHY3 | B-score at 10 µM | HEK293 TMEM16A/YFP-H148Q/I152L, iodide quench fluorescence; hits give low values;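 active = fluorescence-ratio B-score plate-corrected deviation score at least 3 library SD below zero, with starting fluorescence score within 5 deviations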;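 also: channel opened by trigger with iodide after compound preincubation; score built on the fluorescence ratio of max minus min over baseline; more negative score means more quench and so TMEM16A activation or potentiation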
# TMEM16A inh: TMEM16A chloride channel inhibitors, primary screen, cell-based, HTS | AID 588511, 2011 | hit rate 1.2% among 310,000 | Anoctamin-1 (Mus musculus), Q8BHY3 | normalized B-score (activity score, 25-100; higher = stronger inhibition) at 10 µM | HEK293 TMEM16A/YFP iodide influx fluorescence, ionomycin;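 active = ratio plate-corrected score three or more library SD toward inhibition, starting fluorescence score within five deviations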;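 also: score derived from kinetic fluorescence span divided by baseline fluorescence per well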
# CHT block: inhibitors of human choline transporter CHT | CHT-expressing cells, membrane potential dye, choline response; hits give low values | High affinity choline transporter 1 (Homo sapiens), Q9GZV3 | B-score at 10 µM | AID 488975, 2010 | hit rate 0.86% among 310,000;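 active = B-score over 3 SD under the library average, and starting fluorescence ratio not unusually high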;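 also: choline stimulus applied at its EC90 after an EC20 pre-addition; B-score computed on integrated fluorescence ratio after choline addition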
# CHT block conf: CHT inhibitors, confirmation, cell-based, membrane potential dye, duplicate; shares compounds with CHT block; CHT-expressing cells, choline membrane potential dye; LV-to-AA substituted CHT, HEK293 cells; CHT activity remaining % of control (hits give low values), % at 10 µM; hit rate 70% among 2,400; AID 493221, 2011;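 active = choline transporter activity left, mean of duplicates at 10 µM, below buffer-only control mean minus 3 SD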;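 also: depolarization triggered by choline at its EC90 following an EC20 pre-addition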
# HEK293 CHT ctr: membrane potential effects in parental HEK293, counter-screen for CHT inhibitor project, cell-based, membrane potential dye; choline response; active = decrease or increase beyond buffer ±3SD; shares compounds with CHT block; hit rate 4% among 2,400; AID 493222, 2011; membrane potential ratio readout (active if shifted either direction beyond buffer ±3SD; no single direction) at 10 µM;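 also: parental cells lack the transporter so any hit is non-specific; ratio is peak minus trough fluorescence over baseline after EC90 choline challenge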
# Numbers stand for hits; n = inactive; x = not tested or not shown.
SMILES,CHT allo act,ANO1 activ,TMEM16A inh,CHT block,CHT block conf,HEK293 CHT ctr
N=C(N)SCc1ccccn1,n,n,n,-5.9,33%,n
Cc1cccc(Oc2nc(-c3cccc([N+](=O)[O-])c3)nc3ccccc23)c1C,n,n,n,n,x,x
O=C(COC(=O)c1cnccn1)NCCc1ccc(Cl)cc1,x,n,x,x,x,x
CCc1ccc(S(=O)(=O)c2n[nH]n3c2nc(=O)c2ccccc23)cc1,n,n,n,-4.9,8.6%,n
N#CC(C#N)=C(Nc1ccc(F)cc1)SCc1cccc(F)c1,n,n,25,-5.8,65%,n
CCCCc1nc(NCCO)c(C#N)c2c1CCCC2,n,n,n,-5.9,n,n
Cc1c(/C=N\NC(=O)c2ccc([N+](=O)[O-])cc2)cnn1C,n,n,n,-7.7,n,n
COc1ccccc1-c1nnc2sc(COc3ccccc3)nn12,n,n,n,n,x,x
Cc1ccc(CSc2nnc(C)c(=O)[nH]2)cc1,n,n,n,-7.9,n,n
CCN(CC(=O)NCc1ccccn1)S(=O)(=O)c1cc(Cl)ccc1Cl,n,n,n,n,x,x
CC[C@@H](C)C(NC(=O)OC(C)(C)C)c1cn([C@@H](CCCCNC(=O)OC(C)(C)C)C(=O)N2CCN(C(=O)OC(C)(C)C)CC2)nn1 (stereo not given in full),n,n,n,-11,n,n
O=C(CN(c1ccc(F)cc1)S(=O)(=O)c1ccccc1)NC1CC2CCC1C2 (stereo not given),n,n,n,n,x,x
CC(C)OC(=O)CC1C(=O)NCCN1C(=O)COc1ccc(C(C)(C)C)cc1 (stereo not given),n,n,n,n,x,x
CCOC(=O)c1ccccc1NS(=O)(=O)c1ccc(C)cc1,n,n,n,n,x,x
O=C(Nc1ccsc1C(=O)O)c1cccc(C(F)(F)F)c1,n,n,n,n,x,x
CCOC(=O)CSc1nnc(CNC(=O)c2ccco2)n1C,n,n,n,n,x,x
CC1=C(C(=O)Nc2cccc(C(=O)NC3CCCCC3C)c2)SCCO1 (stereo not given),n,n,n,n,46%,n
